Pf growth 96h: inhibits malaria parasite growth, 96 h; P. falciparum luciferase reporter growth, 96 h; Potency, µM (series often up to 28.7 µM), for the others: at the top dose activity change, negative = inhibition, hits mostly inhibitors; 320,000 tested, 6.9% active; AID 504834; note: potency is the fitted concentration of half-maximal effect; % is set by controls: 0 for no effect and ±100 for the full control effect
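Two parasite generations (96 h, 37 C, 5% CO2) of compound exposure in infected erythrocytes (0.05% parasitemia, 2% hematocrit). Luciferase-reporter P. falciparum; decreased luminescence indicates inhibited growth, aimed at apicoplast-acting delayed death.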
Pf growth 48h: P. falciparum growth inhibition at 48 hours (one generation). P. falciparum luciferase growth in erythrocytes, 48 h. Potency, µM (doses to about 28.7 µM), inactives show top-dose activity change, negative = inhibition, most hits filed as inhibitors. 310,000 tested, 5.9% active; note: potency is the fitted concentration of half-maximal effect; % is set by controls: 0 for no effect and ±100 for the full control effect
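Growth was read as firefly luciferase luminescence after a 48 h, 37 C, 5% CO2 exposure of compounds to reporter-bearing P. falciparum cultures (0.1% parasitemia, 2% hematocrit final) in Albumax-supplemented RPMI 1640.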
Shiga toxin inh: inhibitors of Shiga toxin in Vero cells. Vero cells, Shiga toxin protein synthesis inhibition reporter. inhibition, % at 38.7 µM. 290,000 tested, 9.2% active; in the data active = inhibition mostly above about 28%, no sharp cut-off; inactive = mostly below about 43%; note: 0% is about no effect
HCV inh: inhibitors of hepatitis C virus infection. Huh7.5.1 HCVcc-Cre infection, luciferase reporter, 44 h. Potency, µM (doses to about 41.8 µM), without a hit: top-dose activity change, negative = inhibition, most hits filed as inhibitors. 340,000 tested, 3.4% active. AID 651820; note: potency is the fitted concentration of half-maximal effect; % is set by controls: 0 for no effect and ±100 for the full control effect
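After 44 h co-culture of compound, cells and HCVcc-Cre (~0.5 moi), substrate is added for 15 min at room temperature and luciferase measured over 15 sec. Cells were seeded at 1,000/well and pre-cultured 4 h.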
Cycloheximide cs: counter-screen for Shiga toxin inhibitors: cycloheximide protein synthesis inhibition | cell reporter, cycloheximide protein synthesis inhibition counterscreen | max response, % | 300,000 tested, 12% active | AID 2314; in the data active = max response mostly above about 13%, no sharp cut-off; inactive = mostly below about 14%; note: read at 38.3 µM for the half of the compounds with a filed dose; 0% is about no effect
HCMV antiviral: blocks human cytomegalovirus replication. HFF cells, HCMV-luciferase reporter, 72 h; stronger effect = lower value. activity change, negative = inhibition, % at 57.5 µM. 410,000 tested, 4.5% active. AID 1259415; in the data active = activity change below about -60%; inconclusive = no clear call, values can overlap the other calls; inactive = above about -39%; note: % is set by controls: 0 for no effect and ±100 for the full control effect
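After 16 h attachment at 37C, HFF cells received test compound and HCMV-luciferase (1 PFU/cell); reporter luminescence read 72 h later, data normalized against buffer-only and known inhibitor Salinomycin.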
* = called active by the depositor; i = inactive; ? = inconclusive; nt = no result given; + = active, no number; [ ] = another dose, or the depositor's remark. Rows were chosen to be rich in hits. Some 21% of all compounds tested hit in one or more screens of this group. Unless noted, calls come from the whole dose curve; as a rule, active = well fitted inhibition curve with a large enough effect; inconclusive = small, poorly fitted or top-dose-only effect, or another doubt; inactive = no such curve, though single readings can be large or run the other way.

SMILES	Pf growth 96h	Pf growth 48h	Shiga toxin inh	HCV inh	Cycloheximide cs	HCMV antiviral
O=[N+]([O-])c1cccc(-c2c(-c3ccccc3)ncc3cc(F)ccc23)c1	?	?	nt	?	nt	-13
O=C(CCCn1c(=O)[nH]c2ccc(Br)cc2c1=O)N1CCN(c2cccc(Cl)c2)CC1	nt	nt	nt	nt	nt	-100*
O=C(NCCCN1CCN(CCCNC(=O)c2cc([N+](=O)[O-])ccc2Cl)CC1)c1cc([N+](=O)[O-])ccc1Cl	?	4.7µM*	-7	?	-2	15
O=C(Oc1ccc2ccc(OC(=O)N3CCOCC3)cc2c1)N1CCOCC1	10µM*	47%	23	-5%	11*	4
CCCN(CCC)C(=O)CSc1nc2ccccc2c(=O)n1C1CCCC1	39%	?	-2	11µM*	-2	?
Cn1c(=O)oc2cc(S(=O)(=O)NC(Cc3ccccc3)C(=O)Nc3ccc(F)c(Cl)c3)ccc21 (centres undefined)	nt	nt	nt	nt	nt	0
NC(=O)c1ncc(C(F)(F)F)cc1Oc1cccnc1	?	4%	-5	9%	-2	31
CC(C)C#Cc1ccc2c(c1)O[C@@H](CN(C)C(=O)c1cnccn1)[C@@H](C)CN([C@@H](C)CO)S2(=O)=O	nt	nt	nt	nt	nt	-16
CCOC(=O)C1=C(C)N=c2s/c(=C/c3ccc(OCC(=O)O)cc3)c(=O)n2C1c1cc(OC)c(OC)c(OC)c1 (centres undefined)	0.74µM*	1µM*	nt	11%	-1	13
Nn1c(CSc2nc3ccccc3o2)nnc1CSc1nc2ccccc2o1	?	18%	-10	?	-3	3
CCOC(=O)N1CCN(S(=O)(=O)c2ccc(OCC(=O)OC)cc2)CC1	nt	-14%	-8	16%	-1	-78*
CC(=NCc1ccncc1)C1=C(O)c2ccccc2C1=O	nt	57%	76*	13%	18*	nt
CCc1ccc(NC(=O)c2nnn(Cc3cccc(C(F)(F)F)c3)c2N)cc1	nt	nt	nt	nt	nt	-9
CCOc1cccc2cc(-c3nc4ccc(C(=O)O)cc4[nH]3)c(=O)oc12	317%	128%	nt	nt	nt	47
COC(=O)NNC(=O)C12CC3CC(CC(C3)C1)C2	4.1µM*	3%	9	10%	5	6
COc1cccc(CNc2ncnc3c2nnn3C)c1	nt	nt	nt	nt	nt	-14
COc1ccc(OC)c(S(=O)(=O)N2CCC3(CC2)OCCN3S(=O)(=O)c2cccs2)c1	10µM*	?	nt	3%	nt	-22
COc1cccc(NC(=O)Nc2cccs2)c1	3%	?	41	-17%	24*	?
CCOc1ccc(NC2=C(OC)C(=O)c3ccccc3C2=O)cc1	1.2µM*	1.2µM*	61*	?	20*	17
CC(=O)Oc1ccccc1C(=O)C=Cc1cccc([N+](=O)[O-])c1	nt	nt	nt	?	nt	-77*
CC(=O)Nc1cccc(/C(C)=N/NC(=O)c2cc(-c3ccncc3)nc3ccccc23)c1	?	?	-10	-21%	-2	-34
CC(=O)NC1CCCc2c1cnn2-c1ccc(C(C)(C)C)cc1 (centres undefined)	?	?	53	10µM*	1	-28
CC(C)(C)c1ccc(OC(=O)N2CCOCC2)cc1	4%	62%	69*	6%	45*	0
CCOc1ccc(Oc2ccc(Cl)cc2N)cc1	31%	19%	29*	?	24*	-8
O=C(O)c1csc(-c2ccccc2)n1	57%	104%	-5	17%	0	-20
SMILES	Pf growth 96h	Pf growth 48h	Shiga toxin inh	HCV inh	Cycloheximide cs	HCMV antiviral
CCCN1CCN(CCCNC(=O)c2cc3c(=O)oc4ccc(C)cc4c3s2)CC1	?	13%	-10	-10%	-2	-30
CCN(C(=O)COC(=O)Cc1c[nH]c2ccccc12)c1c(N)n(Cc2ccccc2)c(=O)[nH]c1=O	-1%	1%	nt	-1%	nt	12
Cc1cc(=O)n2nc(N3CCCC3C(=O)Nc3ccc(C(C)C)cc3)sc2n1 (centres undefined)	-22%	-9%	-2	3%	-1	61
Brc1ccccc1OCCCCn1cnc2ccccc21	?	-16%	42*	10µM*	26*	-60*
Cc1ccc(CNC(=O)CC2Oc3ccccc3NC2=O)cc1 (centres undefined)	nt	nt	nt	nt	nt	-2
CCC(=O)N1CCc2cc(Br)cc(S(=O)(=O)N3CCC(C(=O)N(CC)CC)CC3)c21	nt	nt	nt	nt	nt	-1
O=c1[nH]ncc(N/N=C\c2cccs2)c1Cl	i	-2%	14	12%	12	121
O=C(Nc1nnc(S(=O)(=O)N2CCCc3ccccc32)s1)c1ccc(Cl)cc1	nt	nt	nt	nt	nt	-15
Cc1nn(Cc2ccccc2)c(Cl)c1C(=O)NCCc1ccccc1	94%	122%	60*	4%	56*	15
CN(C)c1ccc(CNC(=O)C2CCN(S(=O)(=O)c3ccc4c(ccn4C)c3)CC2)cc1	nt	nt	nt	nt	nt	2
O=C(O)CN1C2=NCCCN2c2ccccc21	27%	14%	-6	10%	-1	-24
O=C(NCCc1ccccc1)c1ccccc1Cl	-24%	100%	6	-11%	13*	17
O=S(=O)(/C(=C/c1ccc(C(F)(F)F)cc1)c1nc2ccccc2[nH]1)c1ccccc1	1.7µM*	4.1µM*	-6	11µM*	-2	-104*
COc1cc(C=O)ccc1OC(=O)N1CCOCC1	?	?	-3	7%	-8	10
CCOc1cc2[nH]c(=O)n(CCCC(=O)N3CCN(c4cccc(Cl)c4)CC3)c(=O)c2cc1OCC	nt	nt	nt	nt	nt	-24
COc1cccc(-c2cc(C(=O)Nc3cc(OC)c(OC)c(OC)c3)no2)c1	?	-21%	-10	?	-1	-2
C/C(N)=C(/C#N)C(=O)CSc1nc2cc(Cl)ccc2s1	45%	22%	+	8.9µM*	24*	-20
CCCCCCc1cc2cc(/C(N)=N/NC(=O)c3ccncc3)c(=O)oc2cc1O	20%	3.3µM*	nt	?	nt	10
CN(C)c1cccc(C(=O)Nc2ccc(S(=O)(=O)Nc3nccs3)cc2)c1	nt	nt	nt	?	nt	-35
CC[C@@H]1C=C(C(=O)O)[C@H](c2cccc(C)c2)N1S(=O)(=O)c1ccc(C)cc1	nt	nt	nt	34%[8.37 µM]	nt	27
CCOc1ccc2nc(N/C(N)=N/S(C)(=O)=O)nc(C)c2c1	87%	43%	42	5%	-1	8
COc1ccc(-c2csc3nc(-c4cccnc4)nc(Cl)c23)cc1OC	6.6µM*	12µM*	-8	?	4	-71*
S=C(NCc1ccccc1)NC1CCCCC1	23%	-15%	1	-5%	10	5
CCO/C(C)=N/n1c2nc3ccccc3nc2c2c(=O)n(CC(C)C)c(C)nc21	2.3µM*	2.9µM*	-12	15%	-2	?

Screening data: PubChem, National Center for Advancing Translational Sciences (NCATS)
